A short description of assay [1]: qHTS assay to identify small molecule antagonists of the vitamin D receptor (VDR) signaling pathway - cell viability counter screen (AID 743225). Further: nearly all actives have a fitted effect of over 50% in size. Summed up: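 Read-out: CellTiter-Glo luminescence measured 30 min after reagent addition at room temperature. Cells were VDR-bla HEK 293T exposed 16 h at 37C, 5% CO2, to compound with 3 nM final calcitriol agonist.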
Assay [2] in a line: qHTS assay to identify small molecule agonists of the endoplasmic reticulum stress response signaling pathway (AID 1159516; active means well fitted activation curve with a large enough effect in the signal ratio in the repeat runs, not every such curve was filed as active; the % refers to the signal ratio). Summed up:
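CellSensor ESRE-bla HeLa cells, carrying a beta-lactamase reporter driven by the ER stress response element, were plated overnight and exposed to compounds for 5 hr at 37 C. Reporter activity was read as FRET substrate fluorescence after 2 hr at room temperature.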

Assay [3] can be described thus: qHTS assay to identify small molecule antagonists of the retinoid-related orphan receptor gamma (ROR-gamma) signaling pathway - cell viability counter screen (AID 1159520). Further: nearly all actives have a fitted effect of over 50% in size. Summed up: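 Cytotoxicity was read from cellular ATP (CellTiter-Glo luminescence) after 16 hr at 37 C with 1 uM doxycycline induction. The inducer was added 2 hr after compound transfer to Tet-on ROR gamma CHO cells.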

For assay [4], the target named is Nuclear receptor ROR-gamma (Homo sapiens) (UniProt P51449). Nature of the assay: qHTS assay to identify small molecule antagonists of the retinoid-related orphan receptor gamma (ROR-gamma) signaling pathway (AID 1159521;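 further: CHO cells with doxycycline inducible ROR-gamma driving an RORE luciferase reporter; top concentration of the series differs between compounds; nearly all actives have a fitted effect of over 50% in size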). The method, boiled down:
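CHO Tet-on RORγ, RORE-luc reporter. Cpd 2 h pre-incubation, then dox hyclate 1 uM final, 16 h, 37 C/5% CO2. ONE-Glo luminescence; decrease = antagonist.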

The nature of assay [5]: qHTS assay to identify small molecule agonists of the AP-1 signaling pathway - cell viability counter screen (AID 1159525; calls by dose curve; further: nearly all actives have a fitted effect of over 55% in size). The method, boiled down:
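Luminescent ATP readout (Cell Titer Glo, 30 min RT), normalised to DMSO and tetra n-octyl ammonium bromide controls. Cells were ME-180 AP-1-bla in 0.5% dialyzed FBS Opti-MEM, with a 5 h, 37 °C compound exposure.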

A short description of assay [6]: qHTS assay to identify small molecule agonists of the AP-1 signaling pathway (AID 1159526; calls by dose curve).
Assay [7] has as its target Retinoic acid receptor RXR-alpha (Homo sapiens) (UniProt P19793). Nature of the assay: qHTS assay to identify small molecule agonists of the RXR signaling pathway (AID 1159527; calls by dose curve; further: nearly all actives have a fitted effect of over 35% in size). The method, boiled down: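 Read-out: beta-lactamase FRET ratio (405 nm excitation, 460 and 530 nm emission) after 2 hr substrate loading at room temperature. Cells were RXR-alpha-UAS-bla HEK 293T treated with compounds for 16 hr in 2% charcoal-stripped FBS medium.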

Assay [8] can be described thus: qHTS assay to identify small molecule agonists of the RXR signaling pathway - cell viability counter screen (AID 1159529). Further: series mostly up to about 77 µM; nearly all actives have a fitted effect of over 50% in size. The method, boiled down: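 HEK 293T RXRa-bla cells, 2% CS-FBS; 5 h settle; cpd 16 h 37 C, 5% CO2; CellTiter-Glo 30 min RT, luminescence. Tetraoctyl ammonium bromide as positive control.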
The nature of assay [9]: qHTS assay to identify small molecule antagonists of the retinoid acid receptor (RAR) signaling pathway - cell viability counter screen (AID 1159551). Further: nearly all actives have a fitted effect of over 35% in size. The method, boiled down:
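C3RL4 cells were seeded overnight at 37 C, then treated with compounds plus 1 uM (final) retinol for 6 h at 37 C. Viability was read as ATP by CellTiter-Glo luminescence after 30 min at room temperature.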

Assay [10] can be described thus: qHTS assay to identify small molecule antagonists of the retinoic acid receptor (RAR) signaling pathway (AID 1159552; further: nearly all actives have a fitted effect of over 50% in size). The method, boiled down:
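Cells of the C3RL4 line were seeded, incubated overnight, then dosed with compounds in DMSO followed immediately by retinol (1 uM final). Six hours later luciferase detection reagent went in; signal was measured after 30 min at RT.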

The nature of assay [11]: qHTS assay to identify small molecule agonists of the retinoic acid receptor (RAR) signaling pathway (AID 1159553). Further: potency means the concentration at half of the fitted maximal effect. Summed up: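 C3RL4 cells carrying a RARE luciferase reporter were plated overnight at 37 C, then exposed to compounds in DMSO for 6 hr at 37 C and 5% CO2. Luminescence was read 30 min after luciferase reagent addition at room temperature.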
The nature of assay [12]: qHTS assay to identify small molecule antagonists of the estrogen related receptor (ERR) signaling pathway from Tox21 library - cell viability counter screen (AID 1224834). Further: nearly all actives have a fitted effect of over 30% in size. The method, boiled down: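 ERR reporter cells were plated 6 h before compound addition, then exposed to test compounds in DMSO for 17.5 h at 37 C. Viability was read as CellTiter-Fluor fluorescence after a 30-minute incubation at 37 C.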

The target in assay [13] is Luciferin 4-monooxygenase (Photinus pyralis) (UniProt P08659). Nature of the assay: qHTS assay to identify small molecule inhibitors of firefly luciferase (AID 1224835). Further: nearly all actives have a fitted effect of over 25% in size. Further: potency means the concentration at half of the fitted maximal effect. The method, boiled down: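 Inhibition of purified Photinus luciferase is measured by luminescence. Substrate levels (D-luciferin, ATP) sit at their KM values. Each compound is tested in a concentration series.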

A short description of assay [14]: qHTS assay to identify small molecule agonists of the constitutive androstane receptor (CAR) signaling pathway - cell viability counter screen (AID 1224836). Further: series mostly up to about 92 µM; nearly all actives have a fitted effect of over 45% in size. Summed up:
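HepG2-CYP2B6-hCAR, 2500 cells/well, 4 h pre-incubation; cpd 15 conc + PK11195 0.75 uM final; 23 h, 37 C/5% CO2; CellTiter-Fluor, fluorescence.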

Assay [15] can be described thus: qHTS assay to identify small molecule antagonists of the constitutive androstane receptor (CAR) signaling pathway - cell viability counter screen (AID 1224837). Further: series mostly up to about 92 µM; nearly all actives have a fitted effect of over 45% in size. Summed up: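 HepG2 cells stably expressing hCAR and a CYP2B6-2.2kb reporter were plated and pre-incubated 4 hr at 37 C/5% CO2, then given compounds at 15 concentrations plus 50 nM CITCO (final). After 23 hr, viability was read by CellTiter-Fluor fluorescence.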

The target of assay [16] is Nuclear receptor subfamily 1 group I member 3 (Homo sapiens) (UniProt Q14994). Nature of the assay: qHTS assay to identify small molecule agonists of the constitutive androstane receptor (CAR) signaling pathway (AID 1224839).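 Further: HepG2 cells stably carrying human CAR and a CYP2B6 luciferase reporter; series mostly up to about 92 µM; nearly all actives have a fitted effect of over 15% in size.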 Summed up: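 HepG2-CYP2B6-hCAR cells, 2500/well, 4 h pre-incubation; compounds 15 conc.; PK11195 0.75 uM final; 24 h, 37 C/5% CO2; ONE-Glo luciferase read.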

Assay [17] can be described thus: qHTS assay to identify small molecule antagonists of the estrogen related receptor signaling pathway with the pleiotropic PPARgamma coactivator (PGC) from Tox21 10K library - cell viability counter screen (AID 1224840; active means well fitted cell-killing curve with a large enough effect in the repeat runs, not every such curve was filed as active; further: nearly all actives have a fitted effect of over 40% in size). Summed up: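 PGC/ERR cells were seeded at 2,000 cells/well and left 6 hours at 37 C/5% CO2 before pin-tool addition of compounds in DMSO. After 17.5 hours at 37 C, CellTiter-Fluor was added and fluorescence read 30 minutes later.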

Assay [18] in a line: qHTS assay to identify small molecule agonists of the endoplasmic reticulum stress response signaling pathway - cell viability counter screen (AID 1159517; calls by dose curve). Summed up:
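HeLa cells carrying an ESRE-driven beta-lactamase reporter receive compound for 5 hr at 37 C. Cell viability is then gauged with CellTiter-Glo by luminescence, 30 min at room temperature.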

The target of assay [19] is Nuclear receptor subfamily 1 group I member 3 (Homo sapiens) (UniProt Q14994). Nature of the assay: qHTS assay to identify small molecule antagonists of the constitutive androstane receptor (CAR) signaling pathway (AID 1224838). Further: nearly all actives have a fitted effect of over 40% in size. Summed up:
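HepG2 cells stably co-transfected with hCAR and a CYP2B6-2.2kb luciferase reporter were seeded 4 h before compound addition at 15 concentrations. Cells were stimulated with 50 nM CITCO (final) for 24 h at 37 C; luciferase luminescence was then read.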

Records with an inconclusive call do not appear. Unmarked numbers belong to inactive results. Active and inactive are the calls of the source. Unless noted, the call rests on the fitted dose curve; in most records, active means well fitted curve in the direction sought with a large enough effect in the repeat runs; inconclusive means weak or mixed curves; inactive means no such curve, though single readings can be large; an effect the other way counts as inactive or inconclusive.

For 12 molecules, outcome and Potency results are on record in PubChem BioAssay (Tox21).

Chain of Luciferin 4-monooxygenase (Photinus pyralis) (P08659 whole entry, looked up): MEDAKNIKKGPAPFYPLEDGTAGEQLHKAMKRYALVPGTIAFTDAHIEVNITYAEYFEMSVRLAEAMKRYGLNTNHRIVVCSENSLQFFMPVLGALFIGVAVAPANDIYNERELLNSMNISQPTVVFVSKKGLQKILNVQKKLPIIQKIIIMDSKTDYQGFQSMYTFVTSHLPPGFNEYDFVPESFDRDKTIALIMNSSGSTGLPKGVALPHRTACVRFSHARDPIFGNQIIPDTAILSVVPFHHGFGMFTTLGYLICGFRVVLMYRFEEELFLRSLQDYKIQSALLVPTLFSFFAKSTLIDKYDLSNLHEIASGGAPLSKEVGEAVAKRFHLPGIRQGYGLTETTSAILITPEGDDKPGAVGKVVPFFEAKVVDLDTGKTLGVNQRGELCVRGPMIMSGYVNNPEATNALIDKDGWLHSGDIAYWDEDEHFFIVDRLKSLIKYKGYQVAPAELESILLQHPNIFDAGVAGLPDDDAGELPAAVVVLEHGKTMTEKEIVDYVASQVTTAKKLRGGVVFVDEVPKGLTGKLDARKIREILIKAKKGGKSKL
Chain of Nuclear receptor subfamily 1 group I member 3 (Homo sapiens) (Q14994 whole entry, looked up): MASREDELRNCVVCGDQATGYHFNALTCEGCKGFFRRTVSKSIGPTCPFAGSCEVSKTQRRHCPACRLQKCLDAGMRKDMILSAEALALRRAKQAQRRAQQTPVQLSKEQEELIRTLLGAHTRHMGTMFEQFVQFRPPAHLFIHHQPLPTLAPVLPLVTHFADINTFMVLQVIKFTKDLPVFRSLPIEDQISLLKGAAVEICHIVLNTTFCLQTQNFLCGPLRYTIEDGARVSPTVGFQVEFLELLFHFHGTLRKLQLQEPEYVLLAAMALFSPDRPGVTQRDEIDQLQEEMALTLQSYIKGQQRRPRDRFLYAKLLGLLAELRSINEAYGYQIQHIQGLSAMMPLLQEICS
Chain of Retinoic acid receptor RXR-alpha (Homo sapiens) (P19793 whole entry, looked up): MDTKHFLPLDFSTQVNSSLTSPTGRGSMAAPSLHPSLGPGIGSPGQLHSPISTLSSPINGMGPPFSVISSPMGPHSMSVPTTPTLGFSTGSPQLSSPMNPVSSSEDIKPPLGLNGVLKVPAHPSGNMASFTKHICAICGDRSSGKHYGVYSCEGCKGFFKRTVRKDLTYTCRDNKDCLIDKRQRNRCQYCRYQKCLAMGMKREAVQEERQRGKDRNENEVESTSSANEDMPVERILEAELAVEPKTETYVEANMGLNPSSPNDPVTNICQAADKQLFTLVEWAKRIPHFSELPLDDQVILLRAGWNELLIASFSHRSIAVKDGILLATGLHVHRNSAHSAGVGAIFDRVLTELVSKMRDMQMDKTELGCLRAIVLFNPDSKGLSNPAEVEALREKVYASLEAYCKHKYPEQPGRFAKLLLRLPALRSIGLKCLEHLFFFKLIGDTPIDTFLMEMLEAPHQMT

For the molecule `CCC(C)c1nccnc1OC` (configuration not stated), the outcome in assay [1], in [3], in [4], in [5], in assay [9] and in [10] was inactive. Moreover, the result in assay [12], in [14], in [15] and in assay [17] was inactive. In addition, the Potency result in [2], in [6], in assay [7], in assay [8], in assay [11] and in assay [13] was “inactive” each time. For the same molecule, in [16], the Potency result is “inactive”.
As to `CC(=O)SCC(CC(=O)c1ccc(C)cc1)C(=O)O` (configuration not stated), the outcome in assay [1], in [18], in [3], in assay [4], in assay [5] and in [9] was inactive. The outcome in assay [10], in assay [12], in assay [14], in assay [15] and in assay [17] was inactive. Also, the Potency result in assay [2], in [6], in assay [7], in [8] and in assay [11] was “inactive” in each case. Besides, the Potency in [13] was 27.5 µM (active).
For `COC(=O)/C=C(\C)CCC=C(C)C`, the Potency result in assay [2], in [6], in [7], in assay [8], in [11] and in assay [13] was “inactive” in each case. For the same molecule, the outcome in assay [18], in assay [3], in [4], in [5], in assay [9] and in assay [10] was inactive. The molecule was called inactive in assay [12], in assay [14], in assay [15] and in assay [17].
For `N#CC1(N)CCCCC1`, the result in assay [1], in assay [18], in assay [3], in [4], in assay [5] and in assay [9] was inactive. The molecule was classed as inactive in [10], in assay [12], in [14], in assay [15], in [19] and in assay [17]. For the same molecule, the Potency result in [2], in assay [6], in assay [7], in assay [8], in assay [11] and in assay [13] was “inactive” throughout. In assay [16], the Potency result is “inactive”.
Consider `Cc1ccc(OC(=O)CC(C)C)cc1`, for which the Potency entry in assay [2], in assay [6], in [7], in [8], in assay [11] and in assay [16] was “inactive” throughout. In addition, the outcome in assay [18], in assay [3], in assay [4], in assay [5], in assay [9] and in [10] was inactive. The outcome in [12], in assay [14] and in [15] was inactive. Besides, the Potency in assay [13] was 35.6 µM (active).
Take `Cc1ccccc1OCC(=O)O`: the result in assay [1], in assay [18], in assay [3], in assay [4], in assay [5] and in [9] was inactive. Also, the molecule was called inactive in assay [10], in assay [12], in assay [14], in assay [15], in assay [19] and in assay [17]. For the same molecule, the Potency entry in assay [2], in assay [6], in assay [7], in [11], in assay [13] and in [16] was “inactive” in each case.
Consider `CCCCC(O)/C=C(C)/C=C/C=C/C(=O)N1CCCC1=O` (configuration not stated), for which the outcome in assay [1], in assay [18], in [3], in assay [4], in [5] and in assay [9] was inactive. The call in assay [10], in assay [12], in assay [14], in assay [15] and in assay [17] was inactive. Also, the Potency result in assay [2], in [6], in assay [7], in assay [8], in assay [11] and in assay [13] was “inactive” throughout. The Potency result in [16] was “inactive”.
For the molecule `N#Cc1cc(NC(=O)C(=O)O)c(Cl)c(NC(=O)C(=O)O)c1`, the outcome in assay [1], in [18], in assay [3], in assay [4], in assay [5] and in assay [9] was inactive. In addition, the call in assay [10], in assay [14], in assay [15] and in assay [17] was inactive. For the same molecule, the Potency entry in assay [2], in assay [6], in assay [7], in [8], in [11] and in [13] was “inactive” in each case.
On to `C=CCCCCCCCCOC(C)=O`, for which the call in assay [1], in assay [18], in [3], in [4], in assay [5] and in [9] was inactive. The result in [10], in assay [12], in assay [14], in [15] and in assay [17] was inactive. Also, the Potency entry in [2], in assay [6], in assay [7], in assay [8], in assay [11] and in assay [13] was “inactive” in each case.
As to `O=C(O)P(=O)(O)O`, the call in assay [1], in assay [18], in assay [3], in assay [4], in [5] and in assay [9] was inactive. In addition, the molecule was classed as inactive in assay [10], in assay [12], in assay [14], in assay [15], in assay [19] and in assay [17]. The Potency entry in assay [2], in [6], in assay [7], in assay [11], in assay [13] and in assay [16] was “inactive” throughout.
Consider `CNC(C)=O`, for which the molecule was classed as inactive in assay [1], in assay [18], in assay [3], in assay [4], in [5] and in assay [9]. Besides, the outcome in [10], in [14], in assay [15], in [19] and in assay [17] was inactive. Moreover, the Potency result in [2], in assay [6], in [7], in [8], in assay [11] and in assay [13] was “inactive” in each case. The Potency entry in [16] was “inactive”.
For `Cc1nnc(C(=O)NC(C)(C)c2nc(C(=O)NCc3ccc(F)cc3)c(O)c(=O)n2C)o1`, the molecule was classed as inactive in assay [1], in assay [18], in [3], in assay [4], in assay [5] and in assay [9]. Also, the outcome in assay [10], in [12], in [14], in [15] and in [17] was inactive. In addition, the Potency result in assay [2], in [6], in assay [7], in assay [8] and in assay [13] was “inactive” each time. The Potency in assay [11] was 33.5 µM (active).
